Measurements from PubChem BioAssay AID1224854 (National Center for Advancing Translational Sciences (NCATS), 2016).
Inconclusive results are not listed. Entries that show only a call come without a potency. The source made the active and inactive calls. Calls follow the shape of the dose curve; as a rule, active = well fitted activation curve with a large enough effect; inconclusive = small, poorly fitted or top-dose-only effect; inactive = flat fitted curve, though single readings scatter.

test: Cell viability assay for measurement of the protective activity of small molecules against cell death caused by Zika virus infection in human astrocytoma cells; details: SNB-19 Zika virus cytoprotection, ATP luminescence, 72 h; series mostly up to 46.1 µM
Method in brief: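 SNB-19 astrocytoma cells pre-treated with compounds for 1 h, then infected with ZIKV at 2 FFU/cell and incubated 72 h at 37 C. Viability read as ATP luminescence; percent inhibition of virus-induced viability loss calculated.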

| Compound | Potency |
| --- | --- |
| O=C(O)CCC(=O)c1ccc(-c2ccccc2)cc1 | inactive |
| O=C(O)[C@@H](c1ccc(OCc2ccc3ccccc3n2)cc1)C1CCCC1 | inactive |
| CC1(C)OC2=C(C(=O)c3ccccc3C2=O)[C@H](NCc2ccccc2)[C@H]1O | inactive |
| Nc1nc2ccc([N+](=O)[O-])cc2s1 | inactive |
| COc1cc2nc(N3CCN(C(=O)C4CCCO4)CC3)nc(N)c2cc1OC (centres undefined) | inactive |
| CCCS(=O)c1ccc2nc(NC(=O)OC)[nH]c2c1 (centres undefined) | inactive |
| CS(=O)(=O)c1ccc(-c2cn3ccccc3n2)cc1 | inactive |
| COc1cccc(-c2cc(=O)c3ccccc3o2)c1N | inactive |
| C[C@@H](O[C@H]1OCCN(Cc2n[nH]c(=O)[nH]2)[C@@H]1c1ccc(F)cc1)c1cc(C(F)(F)F)cc(C(F)(F)F)c1 | inactive |
| Cc1ccc(O)c(-n2nc3ccccc3n2)c1 | inactive |
| O=C(Nc1cc2cc[nH]c2cn1)c1ccccc1 | inactive |
| CC(O)=C(C#N)C(=O)Nc1ccc(C(F)(F)F)cc1 | inactive |
| NC(=O)c1cccc2[nH]c(-c3ccc([C@H]4CCCN4)cc3F)nc12 | inactive |
| O=C(Nc1ncc([N+](=O)[O-])s1)c1cccs1 | inactive |
| Cc1cc(O)c2ccccc2c1O | inactive |
| O=C(O)Cc1ccc(-c2ccccc2)cc1 | inactive |
| O=C(O)c1ccccc1NCCc1ccccc1 | inactive |
| CC(=NNC(=S)N1CCC1)c1ccccn1 | 690 nM (active) |
| CCCC(=O)OC[C@@H](OC(=O)CCC)[C@@H](OC(=O)CCC)[C@H](Cn1c2nc(=O)[nH]c(=O)c-2nc2cc(C)c(C)cc21)OC(=O)CCC | inactive |
